# Source: the supplement of paper PMC11732987, “Enantioselective OTUD7B fragment discovery through chemoproteomics screening and high-throughput optimisation” (Communications Chemistry, 2025)
# A number with no mark means an inactive call.
# Legend:
# Experiment in all cases: log2 ratio of Biotin-Ahx-Ub-VS probe labelling (fragment/DMSO); higher = less target engagement (more negative = stronger competition), active = hit call of the paper (q ≤ 0.05, log2 ratio ≤ -1)
# Settings in all cases: compound concentration: 200 uM; treatment time: 3 h
# OTUD6B = molecular target: T1, OTUD6B (UniProt Q8N6M0)
# T1 sequence (whole entry): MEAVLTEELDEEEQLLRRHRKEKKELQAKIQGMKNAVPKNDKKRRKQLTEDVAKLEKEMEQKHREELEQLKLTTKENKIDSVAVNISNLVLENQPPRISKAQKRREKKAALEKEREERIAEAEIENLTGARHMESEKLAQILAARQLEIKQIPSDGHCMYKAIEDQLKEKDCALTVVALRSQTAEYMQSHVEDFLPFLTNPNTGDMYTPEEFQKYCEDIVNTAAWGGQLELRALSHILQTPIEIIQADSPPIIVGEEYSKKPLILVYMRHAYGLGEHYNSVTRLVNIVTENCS
# Outline: (§1)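 HEK293T lysate (495 µg per sample, in Tris/CHAPS/IGEPAL buffer with protease inhibitors) was treated in triplicate with fragment at 200 µM or with DMSO for 3 h. It was then treated with Biotin-Ahx-Ub-VS (0.5 µM final) for 1 h. Labelled DUBs were NeutrAvidin-enriched, digested with LysC and trypsin, and run by diaPASEF LC-MS/MS. Spectronaut label-free quantities were global-median-normalised. Values are average log2 ratios fragment/DMSO by unpaired t-test, using proteins with ≥2 unique peptides.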
# OTUD7B = molecular target: T2, OTUD7B (UniProt Q6GQQ9)
# T2 sequence (whole entry): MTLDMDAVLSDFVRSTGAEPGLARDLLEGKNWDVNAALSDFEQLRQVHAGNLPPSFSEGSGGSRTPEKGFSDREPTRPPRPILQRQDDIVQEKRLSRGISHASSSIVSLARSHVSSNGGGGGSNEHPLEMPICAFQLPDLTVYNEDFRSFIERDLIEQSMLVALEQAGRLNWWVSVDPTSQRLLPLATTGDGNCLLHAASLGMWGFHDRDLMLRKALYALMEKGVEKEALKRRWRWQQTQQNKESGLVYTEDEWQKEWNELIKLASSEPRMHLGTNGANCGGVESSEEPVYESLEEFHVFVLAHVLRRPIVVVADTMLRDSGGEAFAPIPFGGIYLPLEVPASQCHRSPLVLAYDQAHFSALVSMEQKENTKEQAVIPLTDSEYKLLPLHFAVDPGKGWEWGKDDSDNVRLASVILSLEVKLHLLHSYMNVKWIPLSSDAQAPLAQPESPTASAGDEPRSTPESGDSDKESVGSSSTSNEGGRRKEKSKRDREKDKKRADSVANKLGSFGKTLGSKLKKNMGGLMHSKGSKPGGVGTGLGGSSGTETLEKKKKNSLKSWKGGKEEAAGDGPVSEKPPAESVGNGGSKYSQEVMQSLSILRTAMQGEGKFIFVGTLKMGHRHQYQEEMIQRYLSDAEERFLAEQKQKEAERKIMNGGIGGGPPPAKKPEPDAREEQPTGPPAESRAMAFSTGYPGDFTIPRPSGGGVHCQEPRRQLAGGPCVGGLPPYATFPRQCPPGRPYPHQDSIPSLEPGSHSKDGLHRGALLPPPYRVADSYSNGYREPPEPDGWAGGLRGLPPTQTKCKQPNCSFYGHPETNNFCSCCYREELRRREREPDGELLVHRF
# Outline: as §1
# PRPF8 = PRPF8 (UniProt Q6P2Q9)
# Outline: as §1
# PSMD7 = molecular target: T3, PSMD7 (UniProt P51665)
# T3 sequence (whole entry): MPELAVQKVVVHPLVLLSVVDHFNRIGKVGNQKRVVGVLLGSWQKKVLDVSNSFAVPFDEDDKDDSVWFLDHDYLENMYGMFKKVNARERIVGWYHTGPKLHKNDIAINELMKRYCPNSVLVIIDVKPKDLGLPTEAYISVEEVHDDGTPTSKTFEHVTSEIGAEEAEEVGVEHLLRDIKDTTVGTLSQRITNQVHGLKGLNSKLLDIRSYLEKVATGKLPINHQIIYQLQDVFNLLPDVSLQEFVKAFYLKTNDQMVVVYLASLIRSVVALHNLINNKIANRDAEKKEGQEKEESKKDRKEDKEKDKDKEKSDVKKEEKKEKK
# Outline: as §1
# UCHL1 = UCHL1 (UniProt P09936)
# Outline: as §1
# UCHL3 = molecular target: T4, UCHL3 (UniProt P15374)
# T4 sequence (whole entry): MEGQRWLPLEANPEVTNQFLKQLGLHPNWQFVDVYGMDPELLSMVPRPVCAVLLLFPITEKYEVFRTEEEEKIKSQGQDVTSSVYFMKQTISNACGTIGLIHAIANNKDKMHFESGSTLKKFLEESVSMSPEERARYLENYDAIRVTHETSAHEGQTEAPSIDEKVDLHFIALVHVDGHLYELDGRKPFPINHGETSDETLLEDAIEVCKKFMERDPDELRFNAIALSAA
# Outline: as §1
# UCHL5 = molecular target: T5, UCHL5 (UniProt Q9Y5K5)
# T5 sequence (whole entry): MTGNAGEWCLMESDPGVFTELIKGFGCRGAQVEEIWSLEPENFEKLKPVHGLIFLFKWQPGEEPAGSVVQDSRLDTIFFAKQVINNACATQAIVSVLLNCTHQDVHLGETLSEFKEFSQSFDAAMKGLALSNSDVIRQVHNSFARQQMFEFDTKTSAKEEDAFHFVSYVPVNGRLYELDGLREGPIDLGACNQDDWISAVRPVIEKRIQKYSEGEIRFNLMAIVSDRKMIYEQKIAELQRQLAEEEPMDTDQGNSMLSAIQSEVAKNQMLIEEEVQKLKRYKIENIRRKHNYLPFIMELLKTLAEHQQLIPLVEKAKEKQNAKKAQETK
# Outline: as §1
# USP10 = USP10 (UniProt Q14694)
# Outline: as §1
# USP15 = molecular target: T6, USP15 (UniProt Q9Y4E8)
# T6 sequence (whole entry): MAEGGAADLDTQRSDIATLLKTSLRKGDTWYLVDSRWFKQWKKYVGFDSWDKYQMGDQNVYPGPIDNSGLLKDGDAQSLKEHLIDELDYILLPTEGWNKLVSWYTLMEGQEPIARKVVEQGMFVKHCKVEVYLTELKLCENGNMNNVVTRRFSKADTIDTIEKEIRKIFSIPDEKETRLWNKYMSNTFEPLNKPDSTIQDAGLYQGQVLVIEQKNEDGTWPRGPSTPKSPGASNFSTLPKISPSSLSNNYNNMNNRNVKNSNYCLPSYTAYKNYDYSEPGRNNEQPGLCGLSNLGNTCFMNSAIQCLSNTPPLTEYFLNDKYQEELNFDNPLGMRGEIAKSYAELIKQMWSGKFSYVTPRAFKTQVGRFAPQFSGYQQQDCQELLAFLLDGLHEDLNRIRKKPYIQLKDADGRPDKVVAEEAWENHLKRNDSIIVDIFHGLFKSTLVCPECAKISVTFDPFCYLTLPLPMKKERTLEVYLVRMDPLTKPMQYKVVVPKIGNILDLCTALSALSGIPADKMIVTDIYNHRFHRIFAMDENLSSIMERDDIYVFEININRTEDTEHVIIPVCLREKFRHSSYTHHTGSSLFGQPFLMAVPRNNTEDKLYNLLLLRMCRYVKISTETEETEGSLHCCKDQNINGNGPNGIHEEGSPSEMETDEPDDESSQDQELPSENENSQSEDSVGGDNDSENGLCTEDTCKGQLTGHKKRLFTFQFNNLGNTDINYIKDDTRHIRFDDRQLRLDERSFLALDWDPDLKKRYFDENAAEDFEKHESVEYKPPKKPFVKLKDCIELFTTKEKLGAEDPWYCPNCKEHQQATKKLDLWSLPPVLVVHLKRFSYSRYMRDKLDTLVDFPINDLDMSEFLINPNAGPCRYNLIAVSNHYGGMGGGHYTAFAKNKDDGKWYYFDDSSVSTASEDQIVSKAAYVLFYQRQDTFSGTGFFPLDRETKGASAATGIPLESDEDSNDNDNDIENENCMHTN
# Outline: as §1
# USP16 = USP16 (UniProt Q9Y5T5)
# Outline: as §1
# USP16, sequence (Q9Y5T5 whole entry, looked up): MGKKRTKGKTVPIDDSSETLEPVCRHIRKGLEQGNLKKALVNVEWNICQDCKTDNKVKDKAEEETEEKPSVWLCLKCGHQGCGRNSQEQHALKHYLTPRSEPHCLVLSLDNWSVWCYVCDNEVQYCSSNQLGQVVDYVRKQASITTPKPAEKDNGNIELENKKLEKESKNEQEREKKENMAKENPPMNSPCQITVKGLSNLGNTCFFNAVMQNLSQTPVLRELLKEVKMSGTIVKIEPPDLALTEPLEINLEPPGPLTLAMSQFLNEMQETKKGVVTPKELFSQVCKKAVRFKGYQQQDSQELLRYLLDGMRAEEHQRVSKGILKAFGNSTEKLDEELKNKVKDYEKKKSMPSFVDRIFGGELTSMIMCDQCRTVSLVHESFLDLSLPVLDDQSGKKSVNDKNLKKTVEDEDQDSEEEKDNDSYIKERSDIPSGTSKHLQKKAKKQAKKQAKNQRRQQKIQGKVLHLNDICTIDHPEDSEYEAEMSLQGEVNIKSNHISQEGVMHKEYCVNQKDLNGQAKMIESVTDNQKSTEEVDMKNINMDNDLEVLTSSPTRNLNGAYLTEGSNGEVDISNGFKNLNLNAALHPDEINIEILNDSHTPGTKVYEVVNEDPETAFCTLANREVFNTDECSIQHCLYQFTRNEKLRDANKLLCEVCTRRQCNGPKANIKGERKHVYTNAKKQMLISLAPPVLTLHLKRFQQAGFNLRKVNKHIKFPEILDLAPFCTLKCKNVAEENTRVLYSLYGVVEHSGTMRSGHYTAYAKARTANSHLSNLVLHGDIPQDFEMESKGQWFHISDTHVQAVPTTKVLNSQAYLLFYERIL
# UCHL1, sequence (P09936 whole entry, looked up): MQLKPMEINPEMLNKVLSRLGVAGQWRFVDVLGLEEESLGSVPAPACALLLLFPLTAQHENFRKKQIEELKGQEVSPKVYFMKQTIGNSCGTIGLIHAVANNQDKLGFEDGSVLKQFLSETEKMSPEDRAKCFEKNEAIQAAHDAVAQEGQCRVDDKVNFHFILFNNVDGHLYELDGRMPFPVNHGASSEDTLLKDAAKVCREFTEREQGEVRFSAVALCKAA
# USP10, sequence (Q14694 whole entry): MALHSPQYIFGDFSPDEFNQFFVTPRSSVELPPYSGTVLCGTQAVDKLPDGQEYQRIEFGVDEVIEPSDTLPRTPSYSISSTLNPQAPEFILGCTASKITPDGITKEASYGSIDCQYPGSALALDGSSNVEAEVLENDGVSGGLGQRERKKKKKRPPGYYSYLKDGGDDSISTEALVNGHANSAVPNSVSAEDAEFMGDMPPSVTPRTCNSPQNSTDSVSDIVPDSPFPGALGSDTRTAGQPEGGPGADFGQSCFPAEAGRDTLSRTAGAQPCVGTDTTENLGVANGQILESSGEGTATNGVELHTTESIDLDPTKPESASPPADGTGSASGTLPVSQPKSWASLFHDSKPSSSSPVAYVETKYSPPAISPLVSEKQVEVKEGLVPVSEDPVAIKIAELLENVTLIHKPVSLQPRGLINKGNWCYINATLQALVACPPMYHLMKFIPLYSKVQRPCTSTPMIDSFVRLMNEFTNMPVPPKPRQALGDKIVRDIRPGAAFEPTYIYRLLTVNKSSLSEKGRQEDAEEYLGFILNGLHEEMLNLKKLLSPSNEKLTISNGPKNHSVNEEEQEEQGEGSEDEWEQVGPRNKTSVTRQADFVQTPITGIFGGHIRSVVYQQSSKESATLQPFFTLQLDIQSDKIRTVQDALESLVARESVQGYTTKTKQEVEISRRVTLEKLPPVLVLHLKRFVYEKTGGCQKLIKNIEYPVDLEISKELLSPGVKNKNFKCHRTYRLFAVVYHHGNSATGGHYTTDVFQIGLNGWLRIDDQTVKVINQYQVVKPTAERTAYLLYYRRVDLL
smiles,measurement,setting,value
Cl.O=C(CCl)NCCc1ncc(F)cc1F,log2 ratio of Biotin-Ahx-Ub-VS probe labelling,OTUD6B,-0.346
same,log2 ratio of Biotin-Ahx-Ub-VS probe labelling,OTUD7B,-0.663
same,log2 ratio of Biotin-Ahx-Ub-VS probe labelling,PRPF8,-0.0362
same,log2 ratio of Biotin-Ahx-Ub-VS probe labelling,PSMD7,-0.45
same,log2 ratio of Biotin-Ahx-Ub-VS probe labelling,UCHL1,-1.7 (active)
same,log2 ratio of Biotin-Ahx-Ub-VS probe labelling,UCHL3,0.191
same,log2 ratio of Biotin-Ahx-Ub-VS probe labelling,UCHL5,-0.376
same,log2 ratio of Biotin-Ahx-Ub-VS probe labelling,USP10,-0.075
same,log2 ratio of Biotin-Ahx-Ub-VS probe labelling,USP15,-0.3
same,log2 ratio of Biotin-Ahx-Ub-VS probe labelling,USP16,-0.0122
